Results taken from the supplement of paper PMC6992640.
± gives the standard deviation of the averaged measurements.

What was measured:
Assay in all cases: cell viability (% of vehicle); higher = less cytotoxic
Details in all cases: 10 µM; 72 h
HCI03 = tested on: HCI03 (cells of an ER-positive luminal breast cancer xenograft)
HCI09 = tested on: HCI09 (cells of a triple-negative luminal androgen receptor type breast cancer xenograft)
HCI11 = tested on: HCI11 (cells of an ER-positive luminal breast cancer xenograft)
HCI13 = tested on: HCI13 (cells of an ER-positive luminal breast cancer xenograft)
HCI16 = tested on: HCI16 (cells of a triple-negative basal-like breast cancer xenograft)
UCD52 = tested on: UCD52 (cells of a triple-negative basal-like breast cancer xenograft)
WHIM2 = tested on: WHIM2 (cells of a triple-negative basal-like breast cancer xenograft)
WHIM30 = tested on: WHIM30 (cells of a triple-negative basal-like breast cancer xenograft)
HCI01 = tested on: HCI01 (cells of a triple-negative basal-like breast cancer xenograft)
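Further: PDX cells carrying CMV promoter-driven luciferase, viability read as total photon flux per second by IVIS imaging following D-luciferin, vehicle control 0.1% DMSO.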

Row | SMILES | cell viability (HCI03) | cell viability (HCI09) | cell viability (HCI11) | cell viability (HCI13) | cell viability (HCI16) | cell viability (UCD52) | cell viability (WHIM2) | cell viability (WHIM30) | cell viability (HCI01)
1 | CO[C@H]1C[C@@H]2CC[C@@H](C)[C@@](O)(O2)C(=O)C(=O)N2CCCC[C@H]2C(=O)O[C@H]([C@@H](C)C[C@@H]2CC[C@@H](OCCO)[C@H](OC)C2)CC(=O)[C@H](C)/C=C(\C)[C@@H](O)[C@@H](OC)C(=O)[C@H](C)C[C@H](C)/C=C/C=C/C=C/1C [Everolimus (RAD001)] | 69.8 | 27.5 ± 4 | 102 | 54.91 ± 0.39 | 179 | 55.2 ± 9.9 | 41.9 ± 4.8 | 160 ± 35 | –
2 | CCn1cc(C(=O)O)c(=O)c2cnc(N3CCCC3)nc21 [Piromidic Acid] | – | 132 ± 5 | 110 | 171 ± 27 | 125 | 145 ± 4.4 | – | – | 151 ± 52
3 | O=C(C=CC=Cc1ccc2c(c1)OCO2)N1CCCCC1 [Piperine] | – | – | 134 | – | 131 | – | 117 ± 0.57 | 111.83 ± 0.044 | 158 ± 4
4 | CNCCc1ccccn1.Cl.Cl [Betahistine 2HCl] | 134 | 103 ± 23 | 140 | 89.7 ± 17 | – | 133 ± 48 | 93.5 ± 30 | 186 ± 14 | –
5 | OCC1OC(O)C(O)C(O)C1O [Dextrose (D-glucose)] | – | 106 ± 1.3 | 125 | 124 ± 6.9 | 110 | 88.77 ± 0.6 | 105 ± 3.9 | 153 ± 12 | 123.4 ± 0.67
6 | CCN(CC)CCNC(=O)c1ccc(N)cc1.Cl [Procainamide HCl] | – | 108 ± 4.1 | 95.8 | 98 ± 2.4 | 116 | 100 ± 7.8 | 110 ± 10 | 197 ± 10 | 110 ± 3.9
7 | Cl.Nc1ccc(N=Nc2ccccc2)c(N)n1 [Phenazopyridine HCl] | – | – | 136 | – | 200 | – | 191 ± 47 | – | 196 ± 12
8 | Nc1ccccc1NC(=O)c1ccc(CNC(=O)OCc2cccnc2)cc1 [Entinostat (MS-275,SNDX-275)] | 109 | 119 ± 130 | – | 58.7 ± 7.4 | – | – | 75.7 ± 17 | – | –
9 | CC1(C)CCC(CN2CCN(c3ccc(C(=O)NS(=O)(=O)c4ccc(NCC5CCOCC5)c([N+](=O)[O-])c4)c(Oc4cnc5[nH]ccc5c4)c3)CC2)=C(c2ccc(Cl)cc2)C1 | – | 61.5 ± 30 | 68.4 | 129 ± 10 | 80 | 101 ± 14 | 151 ± 32 | 99.4 ± 53 | 83.9 ± 55
10 | CCCc1nc(C(C)(C)O)c(C(=O)OCc2oc(=O)oc2C)n1Cc1ccc(-c2ccccc2-c2nn[nH]n2)cc1 [Olmesartan medoxomil] | 150 | 110 ± 1.2 | 162 | 128 ± 2.5 | 182 | 168 ± 28 | 105 ± 20 | 177 ± 30 | –
11 | O=c1c(-c2ccc(O)cc2)coc2cc(O)ccc12 [Daidzein] | 155 | – | 114 | – | 180 | 149 ± 13 | 119 ± 7.2 | – | 146 ± 37
12 | C[C@@H]1C\C=C/C=C\C=C/C=C\[C@H](O[C@@H]2O[C@H](C)[C@@H](O)[C@H](N)[C@@H]2O)C[C@@H]2O[C@](O)(C[C@@H](O)C[C@H]3O[C@@H]3/C=C\C(=O)O1)C[C@H](O)[C@H]2C(=O)O [Natamycin] | 137 | 121 ± 19 | 146 | 144.5 ± 1.4 | – | 156 ± 48 | 103 ± 9.2 | 199 ± 34 | –
